The results in this text go back to the supplement of paper PMC6555819.

For the experiment, the system named is RARb:RXRa (NR concentration 270 nM, RXRa partner concentration 90 nM). Kind of experiment: PBM binding z-score (relative to random genomic background probes); higher = stronger binding; sequences stand for … in GC…GCGATTGACAGCGTAGAATGAAGG
The gist of the method:
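Ligand-free nuclear receptor dimers were bound for 1 h to custom Agilent 4×180K protein-binding microarrays. Detection used antibodies against each partner (one per run). Binding z-scores rest on regression-normalized fluorescence, with random background probes as the reference.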
As to CTACCAAGGTGAACAAGGTCGCTGATTACTATTC, the PBM binding z-score worked out at 2.17.

Turning to CTTAGCAGGCCAGGGTCACTCAAGCATTTCGCTT, the PBM binding z-score stood at 2.81.

CCTACTGAGCCATTCAGAGGTCATTGATCATATG: the PBM binding z-score was 2.87.

On to GGAAAGAGGGCAAGTTGATAGCAGAGTTTGATGG, for which the PBM binding z-score came out at 2.93.

For the sequence ATCTCTAGGTAACAAGTTCAGTGGAAGAGAGGAC, the PBM binding z-score came to 1.8.

In turn, TCTCGGCGGACACGAAAGGTCAGAGCTCGACATC displayed a PBM binding z-score of 3.56.

For the sequence CCTTACTGGTCACTGACAGGTTATAGCATTTGGA, the PBM binding z-score is 1.72.

CGACCAAGGTCAGCAGGTCAGTGAAAGCGACGTG gave a PBM binding z-score of 5.02.

Sequence TCTTGTAGATCAACAGAGGTTAAGAAAGTGCGCT registered a PBM binding z-score of 1.18.

On to CCTAGTTGGTCAAGGTCACACTCGCTATAGGTAC, for which the PBM binding z-score turned out to be 3.85.

CAAACTAGGTCAAGAGATCAAAGTCCGCTTCCCG had a PBM binding z-score of 3.92.

The sequence CTACTAAGGTGAACAAGGTCGTTGATTACTATTC gave a PBM binding z-score of 2.4.

Take CGTCCAAGGTCAAGGCCAGTGAAAGAGACTCGAA: the PBM binding z-score stood at 5.19.

ATCTCTGGGTAAGACTCAGTTCAGTGAAGAACGC gave a PBM binding z-score of 0.293.

As to GCTAGTTGGTCAGTAAAAGGACACACACCGGTCG, the PBM binding z-score was determined as 1.61.

For CCGACTGGGCCAAAAAGGTCATTGATGCCGATAA, the PBM binding z-score is 3.9.

Sequence TAGCCTAGGTCATTCAGGGGCCAGGATAGAAAGC had a PBM binding z-score of 3.97.

The sequence GCGACTGGGGCAGCAGCAGGTTACCATAACTTAA yielded a PBM binding z-score of 0.608.
